TR SRC2 fluor cs: counter-screen for TRb-SRC2 inhibitors: fluorescence interference; TRb/SRC2 Texas Red total fluorescence interference; actives 0.29% (n = 280,000); Potency, µM (titrated, usually from 106 µM), for inactives: at the top dose fluorescence change, negative = quenching; active means well fitted curve in either direction with a large enough effect; inconclusive means small, poorly fitted or top-dose-only effect; further: potency means the concentration at half of the fitted maximal effect; on the % scale 0 is the no-effect control and ±100 the full control effect
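Human TRb ligand-binding domain at 0.6 uM with 20 nM Texas Red SRC2 peptide in Tris buffer containing 1 uM T3 and 5% DMSO, incubated with compound 5 h at ambient temperature. Total fluorescence (555/632 nm) calculated as parallel + 2 × perpendicular.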
HTT cytoprotect: protects HTT-Q103 PC12 cells, measured by ATP. PC12 HTT-Q103 induced, cytoprotection, ATP luminescence, 40 h. Potency, µM (highest dose often 56.4 µM), for inactives: cytoprotection (ATP increase), usual class: activators. actives 0.14% (n = 230,000). AID 1471; further: potency means the concentration at half of the fitted maximal effect; % of control where 0% means no effect; nearly all actives have a fitted effect of over 45% in size
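Quantitative HTS on tebufenozide-induced (100 nM) PC12 cells expressing HTTQ103 exon 1–GFP; compounds tested as a concentration series; survival measured via cellular ATP.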
TRb-SRC2 inh: disrupts binding of human TR beta to SRC2 | TRbeta-SRC2 peptide binding, fluorescence polarization; receptor liganded with 1 µM T3 | AID 1469 | actives 0.065% (n = 280,000) | Potency, µM (top dose mostly 106 µM), for the others: top-dose activity change, negative = inhibition, usual class: inhibitors;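 further: potency means the concentration at half of the fitted maximal effect; plate controls were bound peptide for no effect and peptide without receptor for full effect; nearly all actives have a fitted effect of over 50% in size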
Target sequence (P10828 whole entry, looked up): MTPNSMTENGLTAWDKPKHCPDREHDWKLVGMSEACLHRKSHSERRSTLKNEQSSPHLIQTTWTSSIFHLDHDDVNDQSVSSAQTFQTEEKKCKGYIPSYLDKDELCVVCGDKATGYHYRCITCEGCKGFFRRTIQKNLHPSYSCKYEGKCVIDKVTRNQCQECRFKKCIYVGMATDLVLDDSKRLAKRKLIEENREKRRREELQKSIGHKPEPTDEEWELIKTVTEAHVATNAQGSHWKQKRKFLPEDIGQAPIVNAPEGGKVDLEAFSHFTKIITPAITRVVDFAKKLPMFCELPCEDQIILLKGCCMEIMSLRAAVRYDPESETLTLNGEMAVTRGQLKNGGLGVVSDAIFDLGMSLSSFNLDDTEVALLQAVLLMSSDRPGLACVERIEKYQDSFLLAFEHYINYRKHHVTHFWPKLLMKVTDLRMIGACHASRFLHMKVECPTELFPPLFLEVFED
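Polarization signal, normalized between peptide-alone and full complex controls, measured compound effects on T3-liganded human TRb LBD (0.6 uM) binding 20 nM Texas Red SRC2 peptide after 5 hr.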
Coupling enz: counter-screen for Giardia aldolase inhibitors: coupling enzyme system; coupling enzyme system counterscreen, AmpLite Red fluorescence; activity change, negative = inhibition, % at 58.2 µM, hits read low; actives 0.67% (n = 290,000); AID 2472; in the data active means activity change below about -30%; further: on the % scale 0 is the no-effect control and ±100 the full control effect
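Coupling enzymes only (glyceraldehyde-3-phosphate) + compound, at 57.5 uM final, 10 min RT; add substrate/coupling/AmpLite Red mix, 20 min RT; fluorescence ex 525/em 598 nm. Actives flag coupling-system interference.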
JMJD2E inh: inhibitors of human JMJD2E histone demethylase | B2RXH2 | JMJD2E catalytic domain, FDH-coupled NADH fluorescence (FDH is formaldehyde dehydrogenase) | Potency, µM (highest dose often 57.1 µM), without a hit: at the top dose activity change, negative = inhibition, hits mostly inhibitors | actives 1.6% (n = 230,000) | AID 2147; active means well fitted inhibition curve with a large enough effect, not every such curve was filed as active; inconclusive means small, poorly fitted or top-dose-only effect, or another doubt; inactive means no such curve, though single readings can be large or run the other way;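 further: potency means the concentration at half of the fitted maximal effect; 0% = wells with enzyme and -100% = buffer wells without enzyme; nearly all actives have a fitted effect of over 50% in size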
HTT aggregate: mutant huntingtin aggregation inhibition. PC12 HttQ103-GFP aggregates, Acumen cytometry, 40 h. Potency, µM (doses to about 46.1 µM), for the others: top-dose activity change, negative = inhibition, hits mostly inhibitors. actives 1.1% (n = 220,000); further: potency means the concentration at half of the fitted maximal effect; on the % scale 0 is the no-effect control and ±100 the full control effect; nearly all actives have a fitted effect of over 60% in size
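Inducible Q103 Huntingtin exon 1–GFP PC12 line, 1500 cells/well in phenol red free DMEM with 5% equine and 5% calf serum. Tebufenozide 100 nM induced expression; compounds titrated; aggregates quantified by cytometry.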
An asterisk follows results filed as active; ? = inconclusive; / = not tested or not shown; [ ] = another dose, or the depositor's remark. An excerpt weighted towards active compounds, which were near 2% of everything screened. Unless noted, the call rests on the fitted dose curve; in most records, active means well fitted curve in the direction sought with a large enough effect; inconclusive means small, poorly fitted or top-dose-only effect, or another doubt; inactive means no such curve, though single readings can be large; an effect the other way counts as inactive or inconclusive.

SMILES	TR SRC2 fluor cs	HTT cytoprotect	TRb-SRC2 inh	Coupling enz	JMJD2E inh	HTT aggregate
Oc1c(Br)cc(Br)c2cccnc12	-1.4%	-59.3%	10.5%	-7.9	20µM*	?
C(=C\CSc1nnnn1-c1ccccc1)/CSc1nnnn1-c1ccccc1	-3.4%	4.0%	-2.6%	-1.3	1.3%	4.7%
Cc1ccc(C(=O)Nc2ccccc2C(=O)O)cc1S(=O)(=O)N1CCCCCC1	9.0%	/	2.2%	/	/	/
COc1ccc(Nc2ccnc3ccccc23)cc1	-7.5%	1.7%	3.0%	-1.2	1.2%	?
Cc1ccccc1NC(=O)Nc1ccc(C(F)(F)F)cc1	-1.5%	-48.8%	-5.1%	-0.6	-3.3%	11.2µM*
O=C(ONC1=NCCCCC1)c1c(F)cccc1F	0.9%	0.794µM*	0.3%	0.1	-4.2%	-6.0%
C#CC(N)CCC(=O)O (centres undefined)	-3.4%	/	-3.3%	/	4.2%	/
Cc1cc(N)ccc1-n1c(C)ccc1C	12.6µM*[fluorescent]	2.7%	7.94µM*	-14.8	?	20.3%
O=C(O)Cc1ccc(O)c(O)c1	-4.5%	-67.7%	0.8%	-3.6	25.1µM*	-15.2%[9.22 µM]
CCc1ccc(Nc2cc(C)nc3nc(Cc4ccc(Cl)cc4)nn23)cc1	-3.0%	/	2.1%	/	/	/
O=C(Cn1c(=O)nc(-c2ccccc2)c2cc(Cl)ccc21)NCCCc1ccccc1	-15.3%	/	-0.9%	/	/	/
O=[N+]([O-])c1ccc(Oc2cccc3cccnc23)c([N+](=O)[O-])c1	-4.4%	/	-5.7%	-42.3*	4.0%	22.4µM*
O=C(C1=C[C@H](c2ccccc2)C[C@H](OCc2ccc(CO)cc2)O1)N1CCN(Cc2ccccc2)CC1	-1.8%	10.2%[10 µM]	-9.9%	-1.1	20µM*	8.6%[9.22 µM]
Cn1cc(S(=O)(=O)N2CCCC2)cc1C(=O)Nc1ccc(C(F)(F)F)cc1	44.7µM*[quencher]	/	-10.4%	/	/	/
CNC(=S)Nc1cccc2[nH]ncc12	-1.2%	10.7%[10 µM]	-10.9%	0.5	2.9%	10.6%
COc1ccc(NC(=O)c2cccc(OC(F)F)c2)cc1Cl	-3.3%	-6.6%	-0.8%	-10.4	0.6%	-16.1%
COc1ccc(/C=C/c2cc(OC)c(OC)cc2CC[N+](C)(C)C)cc1	-2.0%	-39.1%	4.5%	1.6	?	/
O=C(Nc1cccc2[nH]ncc12)c1ccc(F)cc1	-3.8%	-15.5%	-1.0%	-1.3	18.7%	5.01µM*
CCOC(=O)c1nnn(CC(=O)N2N=C(c3ccc(Cl)cc3)CC2c2ccccc2)c1C(=O)OCC (centres undefined)	3.2%	-8.2%[1.9 µM]	6.8%	-1.6	?	-2.2%
Cc1cc(/C=N/n2cnnc2)c(C)n1-c1ccc(OCc2ccccc2F)cc1	-0.6%	-66.3%	-4.0%	-4.0	-8.6%	10µM*
O=C(N/N=C/c1cc([N+](=O)[O-])ccc1O)C1C2CCCCC21 (centres undefined)	-1.3%	1.4%[10 µM]	6.3%	-1.3	?	-2.9%[9.22 µM]
CCCCOc1ccc(C(=O)Nc2ccc(OCC(=O)N3CCOCC3)cc2)cc1	/	/	/	-1.3	/	/
CCCCC[C@H](CC(=O)NO)C(=O)N[C@@H](C(=O)N1CCC[C@H]1CO)C(C)C	/	-2.7%[1.9 µM]	/	/	/	/
COc1ccc(NC(=O)c2ccc(NC(=O)CCS(=O)(=O)c3cccs3)cc2)cc1Cl	-0.7%	/	10.9%	/	/	/
C=C(C)CNC(=S)Nc1cccc2cnccc12	-6.2%	9.0%[10 µM]	-5.7%	-0.9	11.6%	?
Cc1ccc(C(=O)CC(=O)c2cccc(F)c2)c(O)c1	-1.7%	37.2%	-0.6%	-1.9	?	22.4µM*
O=C(N/N=C/c1cc([N+](=O)[O-])ccc1O)C1CCCCC1	-6.0%	-21.2%[10 µM]	1.3%	3.2	7.08µM*	10µM*
CC(C)C(=O)Nc1ccc(N2CCCC2)cc1	2.8%	1.5%	0.2%	-32.0*	-28.1%	3.3%

Assay outcomes from PubChem BioAssay.
